Screening data (PubChem BioAssay)
This is a sample that favours compounds with a hit; in the whole collection about 11% have one here.
USP30 inh – blocks human USP30 ubiquitin-rhodamine cleavage. purified USP30, Ub-rhodamine cleavage fluorescence. inhibition, % at 25 µM. actives 5.3% (n = 47,000)
USP28 inh – inhibitors of human USP28 deubiquitinase; AID 1645857; inhibition, % at 25 µM; Q96RU2; actives 3% (n = 47,000); purified USP28, Ub-rhodamine cleavage fluorescence, 30 min
USP17 block – human USP17-like deubiquitinase inhibition; A8MUK1; inhibition, % at 50 µM; actives 6.5% (n = 47,000); AID 1645855; purified USP17, Ub-rhodamine cleavage fluorescence, 3 h
OTUD3 block – inhibitors of human OTUD3 deubiquitinase. Q5T2D3. purified OTUD3, Ub-rhodamine fluorescence, 2 h. inhibition, % at 25 µM. actives 0.7% (n = 47,000). AID 1645858
Target sequence (Q5T2D3 whole entry, looked up): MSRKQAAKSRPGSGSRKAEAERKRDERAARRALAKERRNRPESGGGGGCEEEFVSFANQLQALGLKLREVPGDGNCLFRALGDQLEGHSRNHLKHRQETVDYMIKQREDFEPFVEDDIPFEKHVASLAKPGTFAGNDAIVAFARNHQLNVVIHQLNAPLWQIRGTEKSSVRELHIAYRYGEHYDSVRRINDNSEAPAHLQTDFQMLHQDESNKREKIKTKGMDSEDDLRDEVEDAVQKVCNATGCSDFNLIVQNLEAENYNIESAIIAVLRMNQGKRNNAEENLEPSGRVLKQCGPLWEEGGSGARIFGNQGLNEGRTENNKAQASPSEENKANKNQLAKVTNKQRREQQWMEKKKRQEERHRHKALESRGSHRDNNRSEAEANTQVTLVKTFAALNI
* marks the source's active call; other numbers are inactive results; i = inactive; / = no result given. Rule as the data show it: active = inhibition above about 30%; inactive = the rest.

SMILES | USP30 inh | USP28 inh | USP17 block | OTUD3 block
Cc1ccccc1NC(=O)Cc1nnc2c(-c3nc(C4CC4)no3)cccn12 | -6.3 | -3.3 | -5.2 | 15.1
COc1ccc(-n2c(=O)c3c4c(sc3n(Cc3cc(=O)n5ccccc5n3)c2=O)CCC4)c(OC)c1 | -19.0 | -11.6 | -4.1 | -9.3
SC(COCc1ccccc1)CN1CCN(c2ccccc2)CC1 (stereo not drawn) | 44.0* | 24.0 | 22.7 | 33.2*
CCOc1ccc(CCNC(=O)C(Cc2ccccc2)N2Cc3ccccc3C2=O)cc1 (stereo not drawn) | 10.2 | 4.4 | 6.4 | 6.2
CC(=O)Nc1ccc(Oc2cncc(Cl)c2)nc1 | 2.1 | -2.8 | 5.3 | 5.9
Cc1noc2nc(C)n(CC(=O)NCC(C)c3ccccc3)c(=O)c12 (stereo not drawn) | -2.7 | 0.6 | 3.3 | 3.9
Cn1cc(C(=O)NCc2ccc3c(c2)OCO3)c(S(=O)(=O)N2CCCCCC2)n1 | -6.7 | 3.5 | -6.7 | 5.8
Cc1cc(=O)oc2cc(NC(=O)c3ccc(-n4cnnn4)cc3)ccc12 | 27.2 | 2.8 | 43.6* | 11.4
CCN(CC)C(=O)CN1CCCC(c2ncncc2-c2cc(C)no2)C1 (stereo not drawn) | 23.2 | 6.1 | 11.2 | 30.2*
Cc1ccc(NC(=O)c2ccc(N3CCCCC3)nn2)cc1F | i | -0.2 | 3.2 | -5.9
O=C(Nc1cccc(C(F)(F)F)c1)c1ccc2c(c1)SC1=NS(=O)(=O)CCN12 | -4.3 | 2.5 | 35.4* | -0.2
Cn1ccc(-c2cc(C(=O)NCc3ccccn3)c3ccccn23)n1 | -193.0 | -47.7 | -29.4 | -43.6
O=C(NCc1ccc(-c2nc3cnccc3o2)cc1)c1ccccc1Cl | -26.2 | -8.7 | 37.7* | -1.8
Cc1nc(NCCc2ccc(S(N)(=O)=O)cc2)c2oc3ccccc3c2n1 | 36.2* | 20.2 | 29.6 | 2.0
Cc1ccc(S(=O)(=O)N2CCCCC2)cc1NC(=O)Cc1cccc(F)c1 | -3.7 | 59.7* | -9.2 | -3.1
Cc1cc(C)n(C)c(=O)c1C(=O)N1CCc2nc(N)c(C(=O)Nc3ccc(F)cc3)cc2C1 | 1.1 | 9.9 | 10.1 | 9.3
Cc1ccc(C(=O)O)cc1NC(=O)C(Sc1cccc(NC(=O)c2cccc(Cl)c2)c1)c1ccccc1 (stereo not drawn) | 91.1* | 46.7* | 84.7* | 28.7
CCOC(=O)c1ccc(NC(=O)Cn2c(=O)n(CC(=O)NCCc3ccc(OC)c(OC)c3)c(=O)c3sccc32)cc1 | 66.2* | 21.4 | 24.8 | 20.8
FC(F)(F)c1ccc(-c2nc(-c3ccc4c(c3)OCCCO4)cs2)cc1 | 33.4* | 10.8 | 19.1 | 16.0
Cn1c(SCC(=O)Nc2ccccc2Br)nnc1-c1ccccn1 | 13.9 | 8.5 | 9.2 | 7.8
CCn1c(=O)c2sccc2n2c(CCC(=O)NC3CCCCCC3)nnc12 | 29.0 | 11.2 | 13.3 | 18.0
COc1cccc(C(=O)Nc2ccc(-n3cnnn3)cc2)c1 | 50.6* | 17.3 | 31.7* | 8.1
CCC(C(=O)Nc1ncc2c(n1)CC(c1ccc(F)cc1)CC2=O)c1ccccc1 (stereo not drawn) | 33.8* | 31.6* | 19.7 | 21.0
Cc1cc(C)c(C#N)c(N2CCN(S(=O)(=O)Cc3ccccc3)CC2)n1 | 22.4 | 3.1 | 45.3* | 7.2
COc1ccc(NC(=O)Cn2c(=O)n(CCCC(=O)NC3CCCC3)c(=O)c3cc(Cl)ccc32)cc1 | -5.4 | -21.9 | -4.0 | -16.8
SMILES | USP30 inh | USP28 inh | USP17 block | OTUD3 block
COc1ccc(Cl)cc1S(=O)(=O)N(C)CC(=O)Nc1ccc2c(c1)OCCO2 | -12.5 | -6.7 | -14.8 | -9.6
COc1ccc2c(c1)c(CC(=O)Nc1ccc(N3CCOCC3)cc1)c(C)n2C(=O)c1ccc(Cl)cc1 | 20.9 | -7.4 | 16.5 | -1.7
O=C(Nc1ccccc1C(=O)O)c1ccc(CSCc2ccccc2)cc1 | -24.6 | 31.2* | 39.4* | 20.6
COc1cccc(NC(=O)c2cc(CN3CCCC3)on2)c1 | -14.8 | 20.6 | -2.7 | -4.9
O=S(=O)(Cc1nnc(-c2ccccc2C(F)(F)F)o1)c1ccc(Cl)cc1 | -2.0 | -10.5 | 67.5* | -3.9
Cc1ccc(-c2cc(C(=O)Nc3cccc(C)c3)[nH]n2)cc1 | -75.7 | -12.3 | -82.9 | -18.7
O=C(COC(=O)c1ccccc1NC(=O)c1ccc(Oc2ccccc2)cc1)c1ccc2c(c1)OCO2 | -2.9 | -2.8 | -2.9 | -1.9
O=C1c2ccccc2C(Nc2ccccc2)N1c1ccccn1 (stereo not drawn) | -3.1 | 18.8 | -6.8 | -0.3
Cc1ccccc1-c1nc(SCC(=O)N2CCCC2)c2c(=O)n(C)c(=O)n(C)c2n1 | 43.5* | 0.2 | 8.6 | 6.0
Cc1cc(N2CCN(c3ncccn3)CC2)nc2ccc(NC(=O)c3ccncc3)cc12 | -2.6 | -2.5 | 71.5* | -3.0
O=c1[nH]c2ccccc2n1CCCOc1ccc(Cl)cc1 | 6.3 | 39.8* | 6.8 | 0.7
CCCn1c(C(C)NC(=O)COc2ccccc2)nc2ccccc21 (stereo not drawn) | -13.0 | -1.1 | -5.3 | -5.6
Cc1ccccc1NC(=O)c1cnn2c1NC1=C(C(=O)CCC1)C2c1ccccc1 (stereo not drawn) | -211.9 | -63.8 | -17.0 | -43.1
